Results on 47 molecules are retold here after PubChem BioAssay AID2012 (Sanford-Burnham Center for Chemical Genomics, 2009).

About 2,700 (0.93%) of roughly 290,000 compounds were called active. The sample holds actives, similar compounds and a random draw of the others, so the mix is not that of the screen. No rule for the calls is given here.

The experiment has as its target Eukaryotic translation initiation factor 4H (Homo sapiens) (UniProt Q15056). Put plainly: eIF4H binding inhibition – biochemical, uHTS, fluorescence polarization, translation initiation inhibitor project, primary screen (AID 2012).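 Also: calls also rest on retests at 20 µM and on dose response follow-up.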 As to conditions: eIF4H fluorescence polarization binding assay, stronger effect = higher value. Background: Fluorescence polarisation rises when a labelled molecule tumbles more slowly, as on binding a larger partner.

Take `NC(=O)c1c(NC(=O)c2ccccc2)sc2c1CCCC2`: for the setting “at 35 µM”, the inhibition was -0.5% (inactive).
Same read-out and setting: the result for `C=CCn1c(C23CC4CC(CC(C4)C2)C3)n[nH]c1=S` reads -9.9% (inactive).
For the molecule `COc1ccc(NC2=CC(=S)NC(C)(C)C2)cc1`, the inhibition reads like this: (at 35 µM) 67.8% (active); (confirmation average, at 20 µM) 62.7%.
Take `Clc1c(OCCCn2ccnc2)ccc2ccccc12`: for the setting “at 35 µM”, the inhibition was 1.6% (inactive).
On the same count and under the same terms, next, `COc1cccc(C(=O)Nc2nnc(S(=O)(=O)N3CCOCC3)s2)c1`: -15.7% (inactive).
In the case of `Cc1c(CC(=O)NCCCCCC(=O)O)c(=O)oc2cc3occ(-c4ccccc4)c3cc12`, the inhibition (at 35 µM) is 6% (inactive).
On the same count and under the same terms, next, `O=C(CSc1ncn[nH]1)N/N=C/c1ccc(F)cc1`: -1.2% (inactive); `COc1cnc(-c2ccccn2)nc1Oc1ccc(C(C)(C)C)cc1`: 11.9% (inactive).
On the same count and under the same terms, the result for `COc1ccc(CNC(=O)C(Cc2ccccc2)n2cccc2)cc1` (configuration not stated) reads 1.8% (inactive).
With `Fc1ccccc1CNC(=S)Nc1ccc(Cl)cc1`, the inhibition is 0.6% (active) (at 35 µM) and 106% (confirmation average, at 20 µM).
Turning to `CCOc1cccc(=O)c2c(C)n(CC3CCCO3)c(C)c12` (configuration not stated), the inhibition (at 35 µM) is 79.5% (active).
The same measure, in the same setting: the result for `Cc1nc(C)c(-c2nnc(-c3cccc(S(=O)(=O)N(C)C)c3)o2)cc1C(=O)NN` reads -1.3% (inactive); that for `COc1ccc2[nH]c(=O)c(C3c4cc(OC)c(OC)cc4CCN3C(=O)c3ccco3)cc2c1` (configuration not stated), -6.8% (inactive).
Same read-out and setting: next, `CCc1c(C)nc2cc(-c3cccs3)[nH]n2c1=O`: 4.5% (inactive); `Oc1ccc(C2Nc3cccc4cccc(c34)N2)cc1`: 97.3% (active).
Still for that read-out and setting: the result for `CS(=O)(=O)Nc1ccccc1N=C(c1ccccc1)c1ccccc1` reads 1.1% (inactive).
As to `COc1ccc(Nc2cc(Cl)ccc2C(=O)O)cn1`, the inhibition reads like this: (at 35 µM) 96.9% (active); (confirmation average, at 20 µM) 74%.
Take `O=S(=O)(Nc1cccc(-n2cnnn2)c1)c1cnc(Cl)c(Cl)c1`: the inhibition (at 35 µM) was -5.5% (inactive).
On the same count and under the same terms, the result for `COc1cc2c(cc1OC)C(C)N(S(=O)(=O)c1cnc(Cl)c(Cl)c1)CC2` (configuration not stated) reads 1.8% (inactive); that for `O=C(c1cc(S(=O)(=O)N2CCOCC2)ccc1Cl)N1CCOCC1`, -2.4% (inactive).
The same measure, in the same setting: next, `CCc1nnc(NC(=O)Cc2cccs2)s1`: 19.2% (inactive); `CCCN(c1ccc(C)cc1)c1nc(=O)c2cccnc2s1`: 91.1% (active); `O=C1CC(NNc2ccccc2)C(=O)N1c1cccc(Cl)c1` (configuration not stated): -1.9% (inactive).
On the same count and under the same terms, next, `COc1ccccc1NC(=O)N1CCCC1C(=O)NCc1cccs1` (configuration not stated): -15.4% (inactive).
Take `O=C(CN1CCC(NC(=O)Nc2ccccc2)CC1)Nc1cccc([N+](=O)[O-])c1`: under “at 35 µM”, the inhibition was -3.5% (inactive).
Still for that read-out and setting: next, `O=C(Nc1nonc1-c1ccc(Cl)cc1)c1ccco1`: -12.8% (inactive).
The same measure, in the same setting: the result for `COc1ccc(Cl)cc1NC(=O)CCN1CCOCC1` reads -3.3% (inactive).
Consider `CCOC(=O)CC1(NC(=O)c2cc(COc3cncc(Cl)c3)on2)CCCCC1`, for which the inhibition (at 35 µM) was -10.4% (inactive).
As for `COc1ccccc1C1=Nc2cccc3cccc(c23)N1`, the inhibition reads like this: (at 35 µM) 99.8% (active); (confirmation average, at 20 µM) 108%.
`CN1C(=O)/C(=C/c2ccco2)SC1=Nc1cccc(C(=O)O)c1`: the inhibition is 99% (active) (at 35 µM) and 106% (confirmation average, at 20 µM).
`COc1ccc(Cl)cc1CSc1ncn[nH]1`: for the setting “at 35 µM”, the inhibition was -9.7% (inactive).
On the same count and under the same terms, the result for `Cn1c(CCNS(=O)(=O)c2ccc(F)cc2)nnc1SCc1cccnc1` reads -0.9% (inactive).
Turning to `CCCCCCc1cc2cc(-c3nnc(-c4ccccc4)o3)c(=O)oc2cc1O`, the inhibition (at 35 µM) was 70.4% (active).
The same measure, in the same setting: the result for `CN(CCC1CCOCC1)C(=O)CC1C(=O)NCCN1Cc1cccc(F)c1` (configuration not stated) reads -3.2% (inactive); that for `Cc1cc(CN(C)C(=O)c2cc(COc3ccc(C)c(C)c3)on2)n[nH]1`, -4.1% (inactive); that for `COc1ccc(CCn2c(-c3ccco3)nc3nc4ccccc4nc32)cc1OC`, 3.6% (inactive).
The same measure, in the same setting: next, `COc1ccc(-c2nc3n(c(=O)c2C#N)CCS3)c(OC)c1`: 5.3% (inactive).
Turning to `N[C@@H](Cc1ccccc1)C(=O)N1CCC(C(=O)NCC(=O)Nc2ccc(F)cc2)CC1`, the inhibition (at 35 µM) is 20% (inactive).
Still for that read-out and setting: the result for `Cc1ccc(C)c(C(C)NC(=O)C2CCCO2)c1` (configuration not stated) reads 92.8% (active).
Same read-out and setting: the result for `Cc1ccc(OCc2cc(C(=O)N(C)CCn3ccnc3C)no2)cc1C` reads -8.6% (inactive); that for `S=C(NCCc1ccccc1)N1CCn2cccc2C1c1ccncc1` (configuration not stated), 8.3% (inactive); that for `CC1CCCCN1CCCNc1ccc(C(CC(N)=O)NC(=O)c2ccccc2)cc1[N+](=O)[O-]` (configuration not stated), -8.3% (inactive).
In the case of `NC(=O)c1c(NC(=O)CSc2nc(N)cc(=O)[nH]2)sc2c1CCCC2`, for the setting “at 35 µM”, the inhibition was 15.5% (inactive).
Take `COc1cccc(OC)c1C(=O)Nc1c(C(=O)N2CCN(c3ccccn3)CC2)oc2ccccc12`: the inhibition (at 35 µM) was -10.2% (inactive).
The same measure, in the same setting: the result for `Cc1cc(OC(C)C(=O)NC2CC(C)(C)NC(C)(C)C2)c2c(C)cc(=O)oc2c1` (configuration not stated) reads -0.9% (inactive).
On the same count and under the same terms, next, `O=c1[nH]c(/C=C\c2cccc(C(F)(F)F)c2)nc(O)c1[N+](=O)[O-]`: 3.5% (inactive); `CC(Sc1nc(-c2ccccc2)cc(C(F)(F)F)n1)C(=O)Nc1ccc2c(c1)OCO2` (configuration not stated): 4.8% (inactive).

A word on the inhibition: it is the drop in the measured response relative to a control, in per cent.
